Rows were chosen to be rich in hits. Some 18% of all compounds tested hit in one or more screens of this group.
Gal4-VP16 FLuc = VP16 counterscreen qHTS for inhibitors of ROR gamma transcriptional activity | Drosophila S2 Gal4-VP16 UAS-luciferase, luminescence, 20 h | Potency, µM (highest dose often 53.6 µM), hits mostly inhibitors | 310,000 tested, 3.5% active | AID 2546, 2010;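 further: Gal4-VP16 expression switched on by copper sulfate through the metallothionein promoter; nearly all actives have a fitted effect of over 50% in size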
IL-1B inflam inh = qHTS for Inhibitors of Inflammasome Signaling: IL-1-beta AlphaLISA Primary Screen; THP-1 LPS/ATP IL-1B secretion, AlphaLISA, 16 h; stronger effect = lower value; activity change, % at 57.5 µM; 360,000 tested, 4.7% active; AID 743279, 2014; in the data active means activity change below about -50%; inconclusive means mostly about -30% to -49%
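THP-1 cells pretreated 1 hr with compounds (up to 57.5 uM final), then stimulated with LPS (250 ng/mL final) plus ATP (1.25 mM final); secreted IL-1B measured by AlphaLISA after 16 hr, decreased signal indicating inhibition.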
RORg inh = qHTS for inhibitors of ROR gamma transcriptional activity; 310,000 tested, 5.4% active; Potency, µM (top dose mostly 53.6 µM), usual class: inhibitors; Drosophila S2 Gal4-RORgamma UAS-luciferase reporter, 20 h; further: nearly all actives have a fitted effect of over 60% in size
Target sequence (P51450 whole entry, looked up, the tested form may be a part): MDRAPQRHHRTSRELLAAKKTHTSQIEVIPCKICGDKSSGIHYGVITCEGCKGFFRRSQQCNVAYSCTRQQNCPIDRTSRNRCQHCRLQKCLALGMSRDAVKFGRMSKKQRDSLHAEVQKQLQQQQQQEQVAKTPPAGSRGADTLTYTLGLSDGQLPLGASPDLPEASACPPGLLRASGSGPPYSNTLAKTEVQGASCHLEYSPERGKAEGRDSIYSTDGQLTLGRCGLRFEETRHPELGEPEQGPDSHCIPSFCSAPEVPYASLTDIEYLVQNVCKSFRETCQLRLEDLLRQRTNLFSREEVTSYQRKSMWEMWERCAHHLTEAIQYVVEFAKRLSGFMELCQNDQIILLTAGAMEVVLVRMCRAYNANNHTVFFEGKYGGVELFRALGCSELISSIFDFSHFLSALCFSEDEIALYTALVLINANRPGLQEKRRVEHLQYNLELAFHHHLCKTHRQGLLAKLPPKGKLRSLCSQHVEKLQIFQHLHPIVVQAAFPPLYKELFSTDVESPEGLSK
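Compounds are pin-transferred onto Drosophila Schneider cells expressing a copper-inducible Gal4–ROR gamma transactivation domain fusion. After 1 hr, copper sulfate is added to 700 uM final; luciferase is read 20 hr later.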
TDP1 cell CPT = qHTS for Inhibitors of human tyrosyl-DNA phosphodiesterase 1 (TDP1): qHTS in cells in presence of CPT | chicken DT40 Tdp1-/-;hTDP1 cells + 20 nM CPT, ATP luminescence, 48 h | Potency, µM (highest dose often 46.2 µM), usual class: inhibitors | AID 686979, 2013 | 420,000 tested, 12% active; further: nearly all actives have a fitted effect of over 55% in size
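Cell growth measured by CellTiter-Glo luminescence after a minimum 48 h, 37 C compound exposure with 20 nM CPT in Tdp1-knockout DT40 cells stably expressing hTDP1, seeded 400/well; qHTS titration format.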
TDP1 cell noCPT = qHTS for Inhibitors of human tyrosyl-DNA phosphodiesterase 1 (TDP1): qHTS in cells in absence of CPT; DT40 Tdp1-/- hTDP1 cells, no CPT, ATP luminescence, 48 h; Potency, µM (top dose mostly 46.2 µM), most hits filed as inhibitors; 420,000 tested, 15% active; AID 686978, 2013; further: nearly all actives have a fitted effect of over 55% in size
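Growth kinetics read by CellTiter-Glo luminescence after ≥48 hr at 37 °C. Cells: DT40 Tdp1-/- stably carrying human TDP1, 400 per well, compound exposure in the absence of CPT (DMSO vehicle).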
LDHA inh = qHTS assay for inhibitors of human lactate dehydrogenase; activity change, % (values are at about 110 or 230 µM); AID 1347041, 2019; purified LDHA, NADH/diaphorase-resazurin fluorescence; stronger effect = lower value; 480,000 tested, 0.15% active; in the data active means activity change below about -30%; inconclusive means mostly about -25% to -30%
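Enzyme activity of human lactate dehydrogenase 5 (2 nM; 0.06 mM NADH, 0.2 mM pyruvate, 5 min, RT) is measured via a resazurin/diaphorase fluorescence readout of residual NADH.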
Of the large screens only hits and unclear results are named; the others gave an inactive call. Unless noted, the call rests on the fitted dose curve; in most records, active means well fitted curve in the direction sought with a large enough effect; inconclusive means small, poorly fitted or top-dose-only effect, or another doubt; inactive means no such curve, though single readings can be large; an effect the other way counts as inactive or inconclusive.

O=S(=O)(CCN1CCOC(c2ccccc2)C1)c1ccccc1 (stereo not drawn)	none (no result: Gal4-VP16 FLuc, IL-1B inflam inh, RORg inh, TDP1 cell CPT, TDP1 cell noCPT)
Cc1oc(-c2cccc(Cl)c2)nc1CN1CCCC(C(=O)N2CCN(c3ccc(F)cc3)CC2)C1 (stereo not drawn)	TDP1 cell CPT 7.31µM, TDP1 cell noCPT 9.2µM (no result: Gal4-VP16 FLuc, IL-1B inflam inh, RORg inh)
CC(C)C(=O)Nc1cccc(COc2ccccc2CN(Cc2ccccc2)C(=O)OC(C)(C)C)c1	TDP1 cell CPT inconclusive, TDP1 cell noCPT 23µM (no result: Gal4-VP16 FLuc, RORg inh)
CCOc1ccccc1CNC(=O)c1cc2oc3ccccc3c2n1CC	IL-1B inflam inh inconclusive, TDP1 cell CPT 25.9µM, TDP1 cell noCPT 18.4µM
Cc1noc(C)c1COc1ccc(CC(=O)NCc2ccccc2)cc1	TDP1 cell CPT 0.65µM, TDP1 cell noCPT 0.52µM
COCCn1c(SCc2ccc3c(c2)OCO3)nnc1-c1ccc(Cl)cc1	none (no result: Gal4-VP16 FLuc, IL-1B inflam inh, RORg inh, TDP1 cell CPT, TDP1 cell noCPT)
CCc1ccc2occ(CC(=O)N(Cc3cccs3)C3CCS(=O)(=O)C3)c2c1 (stereo not drawn)	none (no result: Gal4-VP16 FLuc, IL-1B inflam inh, RORg inh, TDP1 cell CPT, TDP1 cell noCPT)
COc1cc(C2C3C(=O)N(c4ccccc4)C(=O)C3ON2c2ccccc2)cc(OC)c1OC (stereo not drawn)	none
c1cc(CN2CCCCC2)cc(OCCCNc2nc3ccccc3s2)c1	TDP1 cell CPT 18µM, TDP1 cell noCPT 12µM
CC1=NN(C(=O)c2csc(C)c2)C(O)(C(F)(F)F)C1 (stereo not drawn)	Gal4-VP16 FLuc 5.62µM, RORg inh 3.55µM, TDP1 cell CPT 0.13µM, TDP1 cell noCPT 0.13µM
CN(CC(=O)Nc1sc2c(c1C#N)CCCCC2)Cc1nc2ccccc2c(=O)[nH]1	RORg inh 13µM, TDP1 cell CPT inconclusive, TDP1 cell noCPT 18µM
CC(O)(c1cccc(F)c1)c1nc(-c2ccc3ccccc3c2)cs1 (stereo not drawn)	TDP1 cell CPT 13µM, TDP1 cell noCPT 23µM (no result: Gal4-VP16 FLuc, RORg inh)
O=C(NCCc1ccc(F)cc1)c1cc2cc(F)ccc2[nH]1	none (no result: Gal4-VP16 FLuc, IL-1B inflam inh, RORg inh, TDP1 cell CPT, TDP1 cell noCPT)
COc1ccc(Cn2cc(CN3CCc4onc(-c5ccc(Br)cc5)c4C3=O)nn2)cc1	TDP1 cell CPT 16µM, TDP1 cell noCPT 21µM (no result: Gal4-VP16 FLuc, RORg inh)
O=c1c(Cl)c(Oc2ccc(C(F)(F)F)cc2)cnn1-c1ccc(C(F)(F)F)cn1	none (no result: Gal4-VP16 FLuc, IL-1B inflam inh, RORg inh, TDP1 cell CPT, TDP1 cell noCPT)
CCN1CCN(c2c(Cl)cccc2NC(=O)c2ccco2)CC1	IL-1B inflam inh -68.1, TDP1 cell noCPT inconclusive
COc1c(F)cccc1C1=CC(=O)C[C@H](c2ccc3c(c2)OCO3)C1	TDP1 cell CPT inconclusive, TDP1 cell noCPT inconclusive (no result: Gal4-VP16 FLuc, RORg inh)
CC(C)OC(=O)c1cc(-c2ccccc2)nc2ccccc12	none (no result: Gal4-VP16 FLuc, IL-1B inflam inh, RORg inh, TDP1 cell CPT, TDP1 cell noCPT)
Cc1cc(C)n(C(=O)c2cn(C)nc2S(=O)(=O)N2CCN(c3ccccc3Cl)CC2)n1	none (no result: Gal4-VP16 FLuc, IL-1B inflam inh, RORg inh, TDP1 cell CPT, TDP1 cell noCPT)
COc1ccc(OC)c(Nc2nc(-c3cccs3)cs2)c1	IL-1B inflam inh inconclusive
CCOC(=O)c1ccc(NC(=O)CSc2cn(CC(=O)N3CCCC3)c3ccccc23)cc1	TDP1 cell CPT inconclusive, TDP1 cell noCPT 18.4µM (no result: Gal4-VP16 FLuc, IL-1B inflam inh, RORg inh)
CN1CCN(/N=C/c2c3ccccc3c(Cl)c3ccccc23)CC1	IL-1B inflam inh -74, RORg inh inconclusive, TDP1 cell CPT inconclusive, TDP1 cell noCPT inconclusive
CC(=O)OCCCNc1cc(Sc2ccc(C)cc2)c2nonc2c1[N+](=O)[O-]	Gal4-VP16 FLuc inconclusive, IL-1B inflam inh -51, TDP1 cell CPT 2.9µM, TDP1 cell noCPT 3.3µM

Screening results: PubChem, National Center for Advancing Translational Sciences (NCATS)
